The whole screen tested about 370,000 compounds, of which about 1,100 (0.3%) were called active. No stated cut-off is given here; in the data, active means inhibition above about 13%; inactive means the rest. This excerpt belongs to a sample that is enriched for actives.

In the experiment the target is Methyl-CpG-binding domain protein 2 (Homo sapiens) (UniProt Q9UBB5). The experiment is described as follows: MBD2-DBD methyl-oligonucleotide interaction blockers – biochemical, TR-FRET, DNA-binding domain, human, primary screen (AID 686964). To be noted: MBD2 binding to methylated oligonucleotide, at 4.4 µM, stronger effect = higher value. A general note: In TR-FRET formats the signal depends on donor and acceptor labels being close together.
Methyl-CpG-binding domain protein 2 (Homo sapiens), sequence (Q9UBB5 whole entry, looked up, the tested form may be a part): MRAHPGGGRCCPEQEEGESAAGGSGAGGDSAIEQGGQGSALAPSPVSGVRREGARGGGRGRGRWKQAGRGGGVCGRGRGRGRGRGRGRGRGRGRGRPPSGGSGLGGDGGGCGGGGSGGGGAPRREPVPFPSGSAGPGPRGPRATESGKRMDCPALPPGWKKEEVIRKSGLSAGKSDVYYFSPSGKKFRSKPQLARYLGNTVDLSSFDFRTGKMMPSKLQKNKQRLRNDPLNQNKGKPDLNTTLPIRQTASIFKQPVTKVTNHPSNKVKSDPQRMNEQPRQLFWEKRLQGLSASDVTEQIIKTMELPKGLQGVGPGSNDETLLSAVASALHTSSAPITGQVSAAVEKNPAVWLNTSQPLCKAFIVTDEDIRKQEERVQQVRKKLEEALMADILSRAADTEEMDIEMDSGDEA
One may read the inhibition as the change of the read-out against control, counted positive when it falls. In the case of `CSc1ncccc1C(=O)N1CCCC(Nc2ccc(F)c(F)c2)C1` (centres undefined), the inhibition was 2.81% (inactive).

As for `C=CCN1C(=O)c2ccc(C(=O)N3CCC(C(=O)OCC)CC3)cc2C1=O`, the inhibition was 16.8% (active).

For `Cc1cc(C)c(S(=O)(=O)NCC2CCC(C(=O)NCc3ccc4c(c3)OCO4)CC2)c(C)c1` (centres undefined), the inhibition was 1.75% (inactive).

With `CCOc1cc(-c2noc(CCCC(=O)NC3CCCCC3)n2)ccc1OC`, the inhibition is 20.2% (active).

Consider `Cc1cccc(NC(=O)C[C@H]2CC[C@H]3[C@@H](COc4ccc(NC(=O)Nc5ccccc5)cc4C(=O)N3C)O2)c1`, for which the inhibition is 14.6% (active).

For `CCN(Cc1ccncc1)C(=O)c1cccc(S(=O)(=O)N2CCOCC2)c1`, the inhibition is 0.65% (inactive).

Regarding `Cc1c(CN2CCC(C)CC2)c(=O)n(-c2ccccc2)n1C`, the inhibition is 2.32% (inactive).

Turning to `N#Cc1ccccc1CN1C(=O)S/C(=C/c2cccn2-c2cccc(C(=O)O)c2)C1=O`, the inhibition was 10.6% (inactive).

As to `O=C(CNS(=O)(=O)c1ccccc1F)N1CCN(c2ccccn2)CC1`, the inhibition is -1.19% (inactive).

As to `CCCSc1nc2sc3c(c2c(=O)n1-c1ccc(OC)cc1)CCN(C)C3`, the inhibition was -2% (inactive).

Consider `O=C(CSc1nnc(COc2ccccc2)n1-c1ccc(Cl)cc1)Nc1ccc2c(c1)OCO2`, for which the inhibition was 3.27% (inactive).

As for `Cc1ccc(-c2ccnc3nc(Sc4ncc(C(F)(F)F)cc4Cl)nn23)cc1`, the inhibition is 14.8% (active).

Regarding `CCN(CC)CCOc1ccc2c(c1)C(=NNC(=O)c1ccccn1)c1cc(OCCN(CC)CC)ccc1-2`, the inhibition is 109% (active).

For `Cc1cc(C(=O)OCC(=O)Nc2nccs2)c2ccccc2n1`, the inhibition was 8.33% (inactive).

Take `COc1ccc(C2NC(=O)N(C)C(C)=C2[N+](=O)[O-])cc1` (centres undefined): the inhibition is 0.13% (inactive).

Consider `COc1ccc(-n2c(C)cc(C(=O)CSc3nnc(-c4cccs4)o3)c2C)cc1`, for which the inhibition was 15.1% (active).

For `O=C(O)Cn1cnc2c(NCc3ccccc3)ncnc21`, the inhibition was -3.02% (inactive).

Consider `CCCc1nnc(SCC(=O)N2C(C)CCCC2C)n1CC` (centres undefined), for which the inhibition was 3.6% (inactive).

With `CN1C(c2ccc(F)cc2)=CS/C1=C(/C#N)c1nnc2n1-c1ccccc1SC2`, the inhibition was -4.62% (inactive).

As to `Cc1cc(C)nc(NC(=S)N2CCN(c3ccc(C(F)(F)F)cn3)CC2)c1`, the inhibition is -0.18% (inactive).

Turning to `CCCCCN1CCCCC(NC(=O)C(C)CCC)C1=O` (centres undefined), the inhibition is 0.39% (inactive).

Regarding `O=C(NCCO)C(=O)NCC(c1ccc2c(c1)OCO2)N1CCN(c2ccc(F)cc2)CC1` (centres undefined), the inhibition was 0.87% (inactive).

As to `CC1CCCN(CCOCCOc2ccccc2-c2ccccc2)C1` (centres undefined), the inhibition is -4.99% (inactive).

For the compound `C[C@H](C(=O)N(C)c1ccccc1)[C@@H](O)c1ccc(Cl)cc1`, the inhibition is -1.32% (inactive).

For `Cc1ccccc1C(=O)N[C@H](C(=O)N1CCC[C@H]1C(=O)NCc1ccccc1)C(C)C`, the inhibition was -4.41% (inactive).

As to `COC(=O)C1=C(C)N(Cc2ccccc2C(F)(F)F)C(=NCc2ccc(C(F)(F)F)cc2)NC1c1ccc(F)cc1` (centres undefined), the inhibition was 2.2% (inactive).

Take `COC(=O)c1c(NC(=O)c2ccc(S(=O)(=O)N3CCOCC3)cc2)sc2c1CCN(C(C)C)C2`: the inhibition was 13.3% (active).

With `COC(=O)[C@@H]1CC(O)CN1C(=O)C12CC3CC(CC(C3)C1)C2` (some centres undefined), the inhibition is 2.14% (inactive).

On to `CC(=O)N1C[C@@H](CO)[C@@H](N(C)C(=O)C(C)(C)C)C[C@H]1c1ccccc1Br`, for which the inhibition was 2.89% (inactive).

Regarding `CCOC(=O)C1CCN(C(=O)C(C)(C)NC(=O)Nc2ccccc2Cl)CC1`, the inhibition was 1.47% (inactive).

Turning to `CCOC(=O)N1CCN(C(=O)C[C@@H]2C(=O)N(CCc3ccc(Cl)cc3)C3=CCCC[C@]32C(=O)OCC)CC1`, the inhibition is -2% (inactive).

Turning to `CCCC(C(=O)OCCN(CC)CC)(c1ccccc1)c1ccccc1`, the inhibition was 0.72% (inactive).

In the case of `CCOC(=O)c1ccn(-c2nc(-c3ccco3)cc(C(F)(F)F)n2)n1`, the inhibition is 1.89% (inactive).

Take `N#Cc1ccccc1OC[C@@H](O)CN1CCC(C(O)(c2ccccc2)c2ccccc2)CC1`: the inhibition is 0.72% (inactive).

These data come from PubChem BioAssay AID686964 (The Scripps Research Institute Molecular Screening Center, 2013).
